Reference: PubChem BioAssay (NCATS)
A number with no mark means an inactive call. Inconclusive results are not listed. Active and inactive are the calls of the source. Calls follow the shape of the dose curve; as a rule, active = well fitted curve in the direction sought with a large enough effect; inconclusive = small, poorly fitted or top-dose-only effect, or another doubt; inactive = no such curve, though single readings can be large; an effect the other way counts as inactive or inconclusive.

Tests used:
[1] = target: Cytochrome P450 3A4 (Homo sapiens) (UniProt P08684); experiment: qHTS Assay for Activators of Cytochrome P450 3A4 (AID 885); also: nearly all actives have a fitted effect of over 65% in size
In short: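 Activators are scored by enhanced luminescence from CYP3A4 conversion of luciferin-PPXE (25uM, equal to KM) to luciferin, after 60 min at RT with an NADPH-regenerating system.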

[2] = target: Cytochrome P450 2D6 (Homo sapiens) (UniProt P10635); experiment: qHTS Assay for Inhibitors and Substrates of Cytochrome P450 2D6 (AID 891); also: nearly all actives have a fitted effect of over 60% in size; also: potency is read from the fitted curve at half-maximal effect
In short: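 Luminescent read-out of luciferin formed by 5 nM human CYP2D6 demethylating 30 uM Luciferin-ME EGE (Km level) over 60 min at room temperature after NADPH regeneration addition. Data normalized to full inhibition by 1.43 uM quinidine.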

Cytochrome P450 3A4 (Homo sapiens), sequence (P08684 whole entry, looked up): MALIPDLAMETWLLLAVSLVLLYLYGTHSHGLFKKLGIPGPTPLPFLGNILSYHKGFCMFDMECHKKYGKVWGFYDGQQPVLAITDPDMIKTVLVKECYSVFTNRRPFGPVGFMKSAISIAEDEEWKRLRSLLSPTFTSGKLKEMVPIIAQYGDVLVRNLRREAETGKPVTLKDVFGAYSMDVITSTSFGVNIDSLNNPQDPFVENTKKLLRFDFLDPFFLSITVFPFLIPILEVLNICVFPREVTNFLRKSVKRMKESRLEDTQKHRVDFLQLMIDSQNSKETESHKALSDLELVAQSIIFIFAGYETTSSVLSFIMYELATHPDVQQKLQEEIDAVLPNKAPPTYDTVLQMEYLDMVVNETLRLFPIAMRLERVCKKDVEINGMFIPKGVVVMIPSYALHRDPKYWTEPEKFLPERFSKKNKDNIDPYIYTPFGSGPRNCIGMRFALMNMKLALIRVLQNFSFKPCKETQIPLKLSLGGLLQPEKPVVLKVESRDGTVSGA
Cytochrome P450 2D6 (Homo sapiens), sequence (P10635 whole entry, looked up): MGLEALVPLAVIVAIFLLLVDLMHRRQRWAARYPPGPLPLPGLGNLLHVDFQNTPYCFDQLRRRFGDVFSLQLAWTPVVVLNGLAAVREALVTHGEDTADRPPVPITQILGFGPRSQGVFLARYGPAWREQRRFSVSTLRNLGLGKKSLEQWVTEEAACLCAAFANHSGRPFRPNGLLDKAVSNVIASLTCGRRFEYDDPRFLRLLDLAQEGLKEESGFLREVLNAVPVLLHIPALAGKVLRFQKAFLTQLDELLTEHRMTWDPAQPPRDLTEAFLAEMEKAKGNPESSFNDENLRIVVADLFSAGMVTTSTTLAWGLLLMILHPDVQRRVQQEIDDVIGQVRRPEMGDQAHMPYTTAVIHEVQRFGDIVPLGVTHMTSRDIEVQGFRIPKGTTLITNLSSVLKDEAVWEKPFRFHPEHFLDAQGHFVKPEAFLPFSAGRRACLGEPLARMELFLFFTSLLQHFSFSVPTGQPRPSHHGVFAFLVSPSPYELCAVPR

| Compound | activity change, positive = activation [1] | Potency [2] | Potency [1] |
| --- | --- | --- | --- |
| CCN1C(=O)[C@H]2[C@H]3[C@H](O)[C@H](O)C/C(=N/OC[C@@H](C)[C@H](OCc4ccccc4)C(C)C)[C@@H]3CC[C@@H]2C1=O | -44.7% [at 11.4 µM] | inactive | – |
| CO[C@@H]1COC(=O)[C@@H](C)NC(=O)C/C=C\[C@@H](C)[C@H](NS(=O)(=O)c2ccc(C)cc2)COC(=O)[C@H](C)NC(=O)C/C=C\[C@H]1C | -53.2% [at 11.4 µM] | inactive | – |
| C[C@@H]1/C=C\CC(=O)OC[C@H]2O[C@@H](C=C[C@@H]2O)[C@H](C)/C=C\CC(=O)OC1 | -35.6% [at 11.4 µM] | inactive | – |
| C#CCCCO/N=C1/C[C@@H](O)[C@@H](O)[C@@H]2[C@@H]3C(=O)N(C[C@@H]4CCCO4)C(=O)[C@H]3CC[C@H]12 | -43.2% [at 11.4 µM] | – | – |
| C[C@@H](c1ccccc1)N1C(=O)[C@H]2[C@H]3[C@H](O)[C@H](O)C/C(=N/OCc4ccccc4)[C@@H]3CC[C@@H]2C1=O | -50% [at 11.4 µM] | inactive | – |
| COC(=O)[C@@H]1C[C@H]2CC[C@H](O)C[C@H]2N1Cc1ccc(C(F)(F)F)cc1 | – | – | inactive |
| CO/N=C(\C)CCN1CCCCc2nc(C)c(C)cc21 | -38.2% [at 11.4 µM] | 3.98 µM (active) | – |
| CC(=O)OC[C@@H]1O[C@H](C/C=N\O[C@@H](C)CN2CCCc3nc(C)c(C)cc32)C=C[C@@H]1OC(C)=O | -35.5% [at 11.4 µM] | 3.16 µM (active) | – |
